# Measurements reported in PubChem BioAssay (NCI).
# “And” between values parts separate entries of the source, which are not always exact repeats. Equal values may be shown once. This is part of a sample that, as a whole, favours compounds with a hit. Of some 83,000 tested, about 20% had one in any assay.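 Negative percent growth values reflect cell death: -40 means 40% of the cells present at the start died, and -100 means all died.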 More than one record can exist for a structure, and the calls need not agree. The source made the active and inactive calls. How the source made its calls: active means growth percent below 10; inactive means the rest.
# What was measured:
# Test in all cases: NCI-60 one-dose screen, 48 h (100 = growth as untreated, 0 = no growth, -100 = all killed)
# Details in all cases: 10 µM unless noted
# [1] = tested on: SR leukemia
# [2] = tested on: RPMI-8226 leukemia
# [3] = tested on: OVCAR-8 ovarian
# [4] = tested on: OVCAR-5 ovarian
# [5] = tested on: OVCAR-4 ovarian
# [6] = tested on: SK-OV-3 ovarian
# [7] = tested on: IGROV1 ovarian
# [8] = tested on: OVCAR-3 ovarian
# [9] = tested on: HS 578T breast
# [10] = tested on: NCI/ADR-RES ovarian
# [11] = tested on: T-47D breast
# [12] = tested on: BT-549 breast
# [13] = tested on: MDA-MB-435 melanoma
# [14] = tested on: SW-620 colon
# [15] = tested on: MCF7 breast
# [16] = tested on: HCT-116 colon
# [17] = tested on: HCC-2998 colon
# [18] = tested on: KM12 colon
Structure (SMILES),growth [1],growth [2],growth [3],growth [4],growth [5],growth [6],growth [7],growth [8],growth [9],growth [10],growth [11],growth [12],growth [13],growth [14],growth [15],growth [16],growth [17],growth [18]
CC1=NN(c2ccccc2)C(=O)C1C(=O)c1ccccc1 (stereo unspecified),82.7% (inactive),91.9% (inactive),88.4% (inactive),120% (inactive),108% (inactive),112% (inactive),100% (inactive),102% (inactive),127% (inactive),101% (inactive),86.9% (inactive),103% (inactive),104% (inactive),101% (inactive),86% (inactive),98.3% (inactive),90.5% (inactive),–
Cc1cc(=O)[nH]c(O)c1C#N,94.8% (inactive) and 122% (inactive),119% (inactive) and 332% (inactive),105% (inactive) and 101% (inactive),93.7% (inactive) and 90% (inactive),99.8% (inactive) and 104% (inactive),105% (inactive) and 96.2% (inactive),100% (inactive),112% (inactive),120% (inactive) and 109% (inactive),106% (inactive) and 105% (inactive),97.2% (inactive) and 91% (inactive),100% (inactive) and 103% (inactive),101% (inactive) and 103% (inactive),102% (inactive) and 106% (inactive),97.3% (inactive) and 103% (inactive),100% (inactive) and 96.2% (inactive),101% (inactive) and 100% (inactive),108% (inactive) and 116% (inactive)
O=C(O)C1(C(=O)O)CCC1.[NH2-].[NH2-].[Pt+2],122% (inactive) and 50.7% (inactive),104% (inactive),102% (inactive),97.6% (inactive) and 83.7% (inactive),109% (inactive) and 92.2% (inactive),104% (inactive) and 107% (inactive),95.6% (inactive),117% (inactive) and 105% (inactive),105% (inactive) and 112% (inactive),103% (inactive) and 99.7% (inactive),96.6% (inactive) and 102% (inactive),103% (inactive) and 106% (inactive),108% (inactive) and 99.5% (inactive),111% (inactive) and 103% (inactive),98.5% (inactive) and 90.9% (inactive),107% (inactive) and 108% (inactive),97.2% (inactive) and 118% (inactive),112% (inactive) and 100% (inactive)
NC(=O)NO,54.6% (inactive),98.8% (inactive) and 42.1% (inactive),99.8% (inactive),108% (inactive) and 45.8% (inactive),105% (inactive) and 59.5% (inactive),107% (inactive) and 56.4% (inactive),104% (inactive) and 47% (inactive),110% (inactive) and 70.1% (inactive),109% (inactive) and -24.6% (active),99.4% (inactive) and 87.4% (inactive),107% (inactive) and 46.6% (inactive),110% (inactive) and 41.5% (inactive),98.5% (inactive) and 74.4% (inactive),105% (inactive) and 78.4% (inactive),96.9% (inactive) and 65.2% (inactive),109% (inactive) and 67.6% (inactive),111% (inactive) and 73.1% (inactive),100% (inactive) and 67.8% (inactive)
CNC(=O)c1ccc(C)c(-n2c(C)cc(OCc3ccc(F)cc3F)c(Br)c2=O)c1,64.9% (inactive) and 85.9% (inactive),48.2% (inactive) and 74% (inactive),70.3% (inactive) and 86.8% (inactive),77.1% (inactive) and 86.2% (inactive),73.7% (inactive) and 84.9% (inactive),76.4% (inactive) and 91.3% (inactive),84.6% (inactive) and 92% (inactive),85.1% (inactive) and 101% (inactive),103% (inactive),80.5% (inactive) and 80.7% (inactive),40.9% (inactive) and 58.7% (inactive),75.7% (inactive) and 76.4% (inactive),85.4% (inactive) and 99.4% (inactive),79.9% (inactive) and 95.9% (inactive),82.8% (inactive) and 90.5% (inactive),68.1% (inactive) and 78.4% (inactive),67.5% (inactive) and 72.6% (inactive),90% (inactive) and 92.5% (inactive)
OC1CCC(Oc2cccc3cnc(Nc4ccc5nc[nH]c5c4)nc23)CC1 (stereo unspecified),-15.3% (active) and -4.18% (active),-16.7% (active) and 55% (inactive),5.91% (active) and 52.6% (inactive),24.2% (inactive) and 41.7% (inactive),15.7% (inactive) and 73.9% (inactive),8.38% (active) and 57.4% (inactive),19.1% (inactive) and 52.3% (inactive),5.57% (active) and 53.7% (inactive),-7.28% (active) and 15.8% (inactive),9.41% (active) and 83.2% (inactive),-7.14% (active) and 43.9% (inactive),-19.5% (active) and 18.4% (inactive),12.3% (inactive) and 58.4% (inactive),5.88% (active) and 32.4% (inactive),5.53% (active) and 17.9% (inactive),-6.99% (active) and 2.03% (active),–,1.29% (active) and 15.7% (inactive)
CN(C)CCC(=O)c1ccc(Cl)cc1,110% (inactive),75.4% (inactive) and 58% (inactive),110% (inactive) and 105% (inactive),117% (inactive) and 113% (inactive),105% (inactive) and 118% (inactive),108% (inactive),100% (inactive) and 116% (inactive),115% (inactive) and 113% (inactive),112% (inactive),114% (inactive) and 104% (inactive),110% (inactive) and 97.4% (inactive),107% (inactive) and 98.8% (inactive),113% (inactive) and 110% (inactive),103% (inactive) and 108% (inactive),90.6% (inactive) and 86.2% (inactive),101% (inactive) and 102% (inactive),97.3% (inactive),108% (inactive) and 109% (inactive)
CCOc1ccc(Nc2c3ccccc3nc3ccccc23)cc1,81.6% (inactive) and 7.88% (active) and -40.6% (active),81.3% (inactive) and 18% (inactive) and -19.7% (active),83.6% (inactive) and 22.9% (inactive) and 36.9% (inactive),90.8% (inactive) and 29.4% (inactive) and 47.8% (inactive),90.9% (inactive) and 36.4% (inactive) and 37.9% (inactive),96.6% (inactive) and 30.7% (inactive) and 40.5% (inactive),92.1% (inactive) and 20.4% (inactive) and 16.5% (inactive),96.5% (inactive) and 17.9% (inactive) and 35.1% (inactive),88.5% (inactive) and 60.2% (inactive) and 61.7% (inactive),82.8% (inactive) and 22.6% (inactive) and 16.8% (inactive),91.5% (inactive) and 13.1% (inactive) and 22.8% (inactive),94.4% (inactive) and 41.6% (inactive) and -3.76% (active),103% (inactive) and 24.5% (inactive) and 30.9% (inactive),92.8% (inactive) and 21% (inactive) and 29.1% (inactive),91.3% (inactive) and 20.1% (inactive) and 8.99% (active),87.6% (inactive) and -13.1% (active) and 13.2% (inactive),–,99.8% (inactive) and 18% (inactive) and 33.3% (inactive)
